Source: PubChem BioAssay (NCATS)
Inconclusive results are not listed. Active and inactive are the calls of the source. Unless noted, the call rests on the fitted dose curve; in most records, active means well fitted curve in the direction sought with a large enough effect; inconclusive means small, poorly fitted or top-dose-only effect, or another doubt; inactive means no such curve, though single readings can be large; an effect the other way counts as inactive or inconclusive.

How the values were obtained:
[1] = qHTS assay for measurement of the activity of small molecule inhibitors on Zika virus induced Caspase-3 activity in human iPSC derived neural progenitor cells (hNPCs) (AID 1224857); further: nearly all actives have a fitted effect of over 65% in size
Procedure, shortened: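 Percent inhibition of virus-induced caspase-3/7 luminescence (Caspase-Glo), scaled between uninfected cells and Zika-infected cells. hNPCs received compound 1 hr before ZIKV at 2 FFU/cell, with 6 hours infection at 37 C.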

[2] = qHTS assay for measurement of the activity of small molecule inhibitors on Zika virus induced Caspase-3 activity in human astrocytoma cells (AID 1224859)
Procedure, shortened: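 Luminescent caspase-3/7 read-out (30 min reagent, room temperature) in human SNB-19 cells infected 6 h with ZIKV (2 FFU/cell) after 1 h compound pre-incubation; Data were normalised to uninfected and infected wells.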

[3] = P-glycoprotein substrates identified in KB-3-1 adenocarcinoma cell line, qHTS therapeutic library screen (AID 1346986); further: nearly all actives have a fitted effect of over 60% in size
Procedure, shortened: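 KB-3-1 parental and colchicine-selected P-gp-overexpressing KB-8-5-11 cells (colchicine omitted during assay), 500 cells/well, dosed in dose-response for 72 h at 37 °C; CellTiter-Glo luminescence. Cytotoxic: curve class -1.1 to -2.4, max response >50%, AC50 < 10 uM.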

[4] = P-glycoprotein substrates identified in KB-8-5-11 adenocarcinoma cell line, qHTS therapeutic library screen (AID 1346987); further: nearly all actives have a fitted effect of over 65% in size
Procedure, shortened: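 Steps: plate 500 KB-8-5-11 cells/well in DMEM + 10% FCS (colchicine removed); pin compounds in dose-response; incubate 72 h, 37 degree C, 5% CO2; add CellTiter-Glo, 5 min; read luminescence.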

[5] = NS1 protein of Zika virus - qHTS assay to identify small molecule inhibitors in human HEK 293 cells (AID 1347053); further: series mostly up to about 46 µM; nearly all actives have a fitted effect of over 55% in size
Procedure, shortened: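 HEK 293 cells pretreated with compound for 1 h, then infected with ZIKV MR766 (MOI 0.5) for 24 h at 37 C. NS1 detected by TR-FRET with two anti-NS1 antibodies; normalized to uninfected (0%) and infected (100%) wells.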

[6] = qHTS of pediatric cancer cell lines to identify multiple opportunities for drug repurposing: Primary screen for TC32 cells (AID 1347089); further: nearly all actives have a fitted effect of over 60% in size
Procedure, shortened: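 In the primary qHTS, MIPE compounds were tested at 11 concentrations (0.78 nM to 46 µM) and NPC compounds at 8 (0.59 nM to 46 µM) on TC32 cells for 48 h. CellTiter-Glo luminescence gave viability.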

[7] = qHTS of pediatric cancer cell lines to identify multiple opportunities for drug repurposing: Primary screen for DAOY cells (AID 1347090); further: series mostly up to about 46 µM; nearly all actives have a fitted effect of over 55% in size
Procedure, shortened: (§1)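 Viability measured as metabolically active cells via CellTiter-Glo luminescence following 48 hours of compound exposure, 11-point dilutions in confirmatory testing. 500-1,000 cells/well plated 5 hours before dosing; controls were DMSO and 2.3 µM bortezomib.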

[8] = qHTS of pediatric cancer cell lines to identify multiple opportunities for drug repurposing: Primary screen for SJ-GBM2 cells (AID 1347091)
Procedure, shortened: as §1

[9] = qHTS of pediatric cancer cell lines to identify multiple opportunities for drug repurposing: Primary screen for A673 cells (AID 1347092); further: nearly all actives have a fitted effect of over 45% in size
Procedure, shortened: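 48 h compound exposure, A673, 500-1,000 cells/well, 37 degrees C/5% CO2. MIPE: 11-point, 0.78 nM-46 µM; NPC: 8-point, 0.59 nM-46 µM (final). Readout CellTiter-Glo luminescence after 15 min RT.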

[10] = qHTS of pediatric cancer cell lines to identify multiple opportunities for drug repurposing: Primary screen for SK-N-MC cells (AID 1347093); further: series mostly up to about 46 µM
Procedure, shortened: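 Metabolically active cells were quantified by ATP-dependent luminescence (CellTiter-Glo, 15 min at room temperature) following 48 h treatment. Cells had been plated at 500-1,000 per well and settled for 5 h beforehand.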

[11] = qHTS of pediatric cancer cell lines to identify multiple opportunities for drug repurposing: Primary screen for BT-37 cells (AID 1347094); further: series mostly up to about 57 µM
Procedure, shortened: (§2)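 Primary screen of approved and investigational compounds on cells in growth media at 37 degrees C, 5% CO2. MIPE set at 11-point and NPC set at 8-point dilutions; viability scored by ATP-based luminescence at 48 hours.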

[12] = qHTS of pediatric cancer cell lines to identify multiple opportunities for drug repurposing: Primary screen for NB-EBc1 cells (AID 1347095)
Procedure, shortened: as §2

[13] = qHTS of pediatric cancer cell lines to identify multiple opportunities for drug repurposing: Primary screen for Saos-2 cells (AID 1347097); further: nearly all actives have a fitted effect of over 40% in size
Procedure, shortened: as §2

[14] = qHTS of pediatric cancer cell lines to identify multiple opportunities for drug repurposing: Primary screen for U-2 OS cells (AID 1347096); further: nearly all actives have a fitted effect of over 50% in size
Procedure, shortened: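 Viability after 48 h compound treatment at 37C, 500-1,000 cells/well, read as ATP luminescence with CellTiter-Glo. Primary screens used 11-point (MIPE, 0.78 nM-46 µM) or 8-point (NPC, 0.59 nM-46 µM) final concentrations; follow-up screens used 11-point dilutions.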

[15] = Natriuretic polypeptide receptor (hNpr1) antagonism - Pilot counterscreen GloSensor control cell line (AID 1347045; calls by dose curve; further: series mostly up to about 38 µM)
Procedure, shortened: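 Luminescence was read before and 20 min after adding 50 uM SNP, which stimulates soluble guanylyl cyclase. The HEK293 cells expressing the GloSensor cGMP sensor had been preloaded with 2% reagent for 2 h and treated with compound.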

[16] = molecular target: Atrial natriuretic peptide receptor 1 (Homo sapiens) (UniProt P16066); assay: Natriuretic polypeptide receptor (hNpr1) antagonism - Pilot screen (AID 1347049; calls by dose curve;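 further: agonist-evoked cGMP luminescence read 20 min after hNppA addition; series mostly up to about 58 µM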)
Procedure, shortened: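 HEK293 cells expressing hNpr1 and GloSensor cGMP luciferase, 1500/well, loaded with 2% GloSensor reagent 2 h, compound 30 min at room temperature; luminescence read before and 20 min after 0.1 nM hNppA stimulation.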

[17] = molecular target: Atrial natriuretic peptide receptor 2 (Homo sapiens) (UniProt P20594); assay: Natriuretic polypeptide receptor (hNpr2) antagonism - Pilot subtype selectivity assay (AID 1347050; calls by dose curve)
Procedure, shortened: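 HEK293 cells expressing hNpr2 and a GloSensor cGMP luciferase sensor, 1500/well, preloaded 2 h with 2% GloSensor reagent, compound 30 min, then 1 nM hNppC for 20 min. Antagonism from luminescence after versus baseline pre-read; LOPAC in 1:5 titrations.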

[18] = molecular target: T1, Tyrosine-protein phosphatase non-receptor type substrate 1 (Homo sapiens) + Leukocyte surface antigen CD47 (Homo sapiens) (UniProt P78324+Q08722); assay: CD47-SIRPalpha protein protein interaction - LANCE assay qHTS validation (AID 1347057; active means well fitted curve in the direction sought with a large enough effect in the signal ratio, with a control signal flat, not every such curve was filed as active; the % refers to the signal ratio; further: series mostly up to about 38 µM)
Procedure, shortened: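 First, His-tagged CD47 and Eu-labelled anti-His antibody met the compound for 30 min; next, site-specifically biotinylated SIRPalpha was added for 30 min; finally streptavidin-APC was added before reading the TR-FRET ratio.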

[19] = molecular target: T1, Tyrosine-protein phosphatase non-receptor type substrate 1 (Homo sapiens) + Leukocyte surface antigen CD47 (Homo sapiens); assay: CD47-SIRPalpha protein protein interaction - Alpha assay qHTS validation (AID 1347059);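 further: bead proximity luminescence from CD47 binding SIRPalpha after compound preincubation with SIRPalpha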
Procedure, shortened: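 Biotinylated Avi-tagged SIRPalpha (25 nM) preincubated 30 min with compound, then His-tagged CD47 (12.5 nM) added 30 min; AlphaScreen with Ni-NTA acceptor and streptavidin donor beads. PBS pH 7.4, 0.05% IGEPAL, room temperature; 7-point titrations.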

Measured: Potency

T1 sequence (P78324 whole entry, looked up): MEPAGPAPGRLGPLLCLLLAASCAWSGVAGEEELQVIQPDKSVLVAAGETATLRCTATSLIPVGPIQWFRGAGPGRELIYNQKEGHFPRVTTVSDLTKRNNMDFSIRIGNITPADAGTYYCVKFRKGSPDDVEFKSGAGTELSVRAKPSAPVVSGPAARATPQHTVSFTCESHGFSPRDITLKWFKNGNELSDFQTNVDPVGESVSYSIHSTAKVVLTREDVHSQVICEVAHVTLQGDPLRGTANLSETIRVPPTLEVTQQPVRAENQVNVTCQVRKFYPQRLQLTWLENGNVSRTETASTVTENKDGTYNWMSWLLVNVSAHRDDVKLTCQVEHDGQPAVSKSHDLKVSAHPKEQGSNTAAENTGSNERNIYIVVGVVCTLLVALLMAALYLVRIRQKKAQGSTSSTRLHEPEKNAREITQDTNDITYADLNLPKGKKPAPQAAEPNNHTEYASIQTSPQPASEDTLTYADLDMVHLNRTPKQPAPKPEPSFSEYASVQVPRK
T1 sequence (Q08722 whole entry, looked up): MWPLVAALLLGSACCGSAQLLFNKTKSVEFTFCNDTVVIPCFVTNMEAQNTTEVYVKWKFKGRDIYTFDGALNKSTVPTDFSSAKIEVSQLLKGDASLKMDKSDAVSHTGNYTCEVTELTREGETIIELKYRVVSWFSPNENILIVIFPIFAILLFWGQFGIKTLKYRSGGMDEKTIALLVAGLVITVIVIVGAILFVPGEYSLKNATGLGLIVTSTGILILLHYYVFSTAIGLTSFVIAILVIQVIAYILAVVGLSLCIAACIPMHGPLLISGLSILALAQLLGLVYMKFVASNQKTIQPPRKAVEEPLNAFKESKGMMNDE
Sequence of Atrial natriuretic peptide receptor 1 (Homo sapiens) (P16066 whole entry, looked up): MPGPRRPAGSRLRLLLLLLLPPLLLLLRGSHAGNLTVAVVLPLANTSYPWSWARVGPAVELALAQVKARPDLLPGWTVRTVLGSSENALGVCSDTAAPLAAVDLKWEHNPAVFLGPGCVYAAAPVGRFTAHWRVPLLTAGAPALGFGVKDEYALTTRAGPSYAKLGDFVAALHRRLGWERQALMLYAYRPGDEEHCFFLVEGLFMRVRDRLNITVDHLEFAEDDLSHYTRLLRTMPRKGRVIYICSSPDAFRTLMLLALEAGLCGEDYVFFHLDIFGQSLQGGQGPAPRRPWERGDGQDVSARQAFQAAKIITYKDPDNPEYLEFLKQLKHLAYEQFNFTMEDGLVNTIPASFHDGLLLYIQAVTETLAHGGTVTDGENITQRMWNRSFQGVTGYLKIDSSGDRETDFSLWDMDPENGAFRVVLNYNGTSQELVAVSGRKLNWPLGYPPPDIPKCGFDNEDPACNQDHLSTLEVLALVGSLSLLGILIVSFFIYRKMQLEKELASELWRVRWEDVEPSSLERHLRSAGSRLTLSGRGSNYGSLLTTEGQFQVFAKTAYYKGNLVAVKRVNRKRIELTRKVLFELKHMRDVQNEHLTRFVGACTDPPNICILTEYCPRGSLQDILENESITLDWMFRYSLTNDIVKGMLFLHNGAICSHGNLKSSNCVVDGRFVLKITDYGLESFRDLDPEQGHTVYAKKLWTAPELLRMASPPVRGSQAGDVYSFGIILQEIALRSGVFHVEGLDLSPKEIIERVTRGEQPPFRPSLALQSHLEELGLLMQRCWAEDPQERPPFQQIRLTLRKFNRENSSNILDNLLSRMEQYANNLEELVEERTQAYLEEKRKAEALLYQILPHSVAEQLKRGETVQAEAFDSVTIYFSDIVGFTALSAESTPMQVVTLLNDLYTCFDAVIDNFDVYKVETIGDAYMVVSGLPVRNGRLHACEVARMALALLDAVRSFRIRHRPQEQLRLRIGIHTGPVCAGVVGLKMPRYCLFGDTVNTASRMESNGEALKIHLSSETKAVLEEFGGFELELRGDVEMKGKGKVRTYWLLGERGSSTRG
Sequence of Atrial natriuretic peptide receptor 2 (Homo sapiens) (P20594 whole entry, looked up): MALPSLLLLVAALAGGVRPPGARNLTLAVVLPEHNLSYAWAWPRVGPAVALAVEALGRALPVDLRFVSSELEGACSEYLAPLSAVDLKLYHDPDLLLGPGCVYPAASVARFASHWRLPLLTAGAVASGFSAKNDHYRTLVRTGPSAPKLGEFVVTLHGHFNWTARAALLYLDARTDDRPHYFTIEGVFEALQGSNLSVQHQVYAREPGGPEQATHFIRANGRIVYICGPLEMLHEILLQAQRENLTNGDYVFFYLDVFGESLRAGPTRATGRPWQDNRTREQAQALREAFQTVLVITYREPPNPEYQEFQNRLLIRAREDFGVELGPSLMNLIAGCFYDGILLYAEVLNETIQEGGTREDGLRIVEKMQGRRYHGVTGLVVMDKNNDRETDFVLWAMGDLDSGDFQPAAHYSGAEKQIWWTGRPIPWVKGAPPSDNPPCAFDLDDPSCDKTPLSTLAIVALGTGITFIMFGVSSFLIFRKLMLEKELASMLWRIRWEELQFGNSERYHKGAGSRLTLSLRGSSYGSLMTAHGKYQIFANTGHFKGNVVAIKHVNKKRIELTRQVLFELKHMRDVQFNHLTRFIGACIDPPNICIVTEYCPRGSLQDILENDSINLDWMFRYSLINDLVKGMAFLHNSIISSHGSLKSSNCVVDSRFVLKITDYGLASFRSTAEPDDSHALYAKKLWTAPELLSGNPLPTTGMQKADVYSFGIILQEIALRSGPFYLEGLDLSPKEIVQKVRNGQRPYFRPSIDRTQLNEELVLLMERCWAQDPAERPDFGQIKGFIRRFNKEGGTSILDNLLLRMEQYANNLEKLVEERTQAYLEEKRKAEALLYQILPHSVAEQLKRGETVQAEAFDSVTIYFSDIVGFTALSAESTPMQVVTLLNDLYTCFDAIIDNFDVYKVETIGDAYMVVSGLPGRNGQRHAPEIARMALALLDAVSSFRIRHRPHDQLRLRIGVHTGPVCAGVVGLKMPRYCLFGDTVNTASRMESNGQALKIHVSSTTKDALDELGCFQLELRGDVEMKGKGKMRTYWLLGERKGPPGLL

CN(CC1(C)CCCO1)S(=O)(=O)c1ccc(Cl)c(S(N)(=O)=O)c1 (stereo not drawn)
not listed: [14] | [15] | [16] | [17] | [18] | [19]
inactive: all other assays above

O=C(O)Cc1ccccc1Oc1ccc(Cl)cc1Cl
not listed: [6] | [15] | [16] | [17] | [18] | [19]
inactive: all other assays above

C=CC[N+]1([C@H]2C[C@H]3[C@@H]4CC[C@H]5C[C@H](OC(C)=O)[C@@H](N6CCCCC6)C[C@]5(C)[C@H]4CC[C@]3(C)[C@H]2OC(=O)CC)CCCCC1
not listed: [11] | [13] | [15] | [16] | [17] | [18] | [19]
inactive: all other assays above

CCCCC(O)/C=C(C)/C=C/C=C/C(=O)N1CCCC1=O (stereo not drawn)
not listed: [14] | [15] | [16] | [17] | [18] | [19]
inactive: all other assays above

O=S(=O)(O)c1ccc2nc(-c3ccccc3)[nH]c2c1
inactive: [1] | [2] | [4] | [5] | [6]

CC(CCc1ccc2c(c1)OCO2)NN (stereo not drawn)
not listed: [3] | [13] | [15] | [16] | [17] | [18] | [19]
inactive: all other assays above

O=C1NC(c2cccc([N+](=O)[O-])c2)=CCN1c1ccccc1O
inactive: [1] | [2] | [4] | [15] | [16] | [17] | [5] | [18] | [19]

CN1CCC(=C2c3ccccc3CCc3cccnc32)CC1
inactive: [1] | [2] | [4] | [5] | [6] | [7] | [8] | [9] | [10] | [11]

CCOC(=O)OCC/C(SC(=O)OCC)=C(\C)N(C=O)Cc1cnc(C)nc1N
not listed: [3] | [13] | [15] | [16] | [17] | [18] | [19]
inactive: all other assays above

C[N+](C)(C)CCO
inactive: [1] | [2] | [4] | [15] | [16] | [17] | [5] | [18] | [19]
